Source: PubChem BioAssay (National Center for Advancing Translational Sciences (NCATS))
Hits are enriched below; roughly 3.9% of the tested compounds scored in any of these assays.
VDR inhibitor: Inhibitors of the vitamin D receptor (VDR): qHTS. 0.93% of 400,000 active. VDR-SRC2-3 peptide fluorescence polarization, 2 h. Vitamin D3 receptor (Homo sapiens), P11473. Potency, µM, usual class: inhibitors
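After 23 nl compound addition and a short centrifugation, plates sat for 2 hours at ambient temperature; polarization of fluorescence then indicated loss of VDR binding to peptide SRC2-3.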
PLK1 PBD inh: qHTS for Inhibitors of PLK1-PDB (polo-like kinase 1 - polo-box domain): Primary Screen; 2.8% of 360,000 active; Plk1 PBD binding of FITC phosphopeptide, fluorescence polarization; Potency, µM, hits mostly inhibitors; further: series mostly up to about 57 µM; nearly all actives have a fitted effect of over 65% in size
Target sequence (P53350 whole entry, looked up, the tested form may be a part): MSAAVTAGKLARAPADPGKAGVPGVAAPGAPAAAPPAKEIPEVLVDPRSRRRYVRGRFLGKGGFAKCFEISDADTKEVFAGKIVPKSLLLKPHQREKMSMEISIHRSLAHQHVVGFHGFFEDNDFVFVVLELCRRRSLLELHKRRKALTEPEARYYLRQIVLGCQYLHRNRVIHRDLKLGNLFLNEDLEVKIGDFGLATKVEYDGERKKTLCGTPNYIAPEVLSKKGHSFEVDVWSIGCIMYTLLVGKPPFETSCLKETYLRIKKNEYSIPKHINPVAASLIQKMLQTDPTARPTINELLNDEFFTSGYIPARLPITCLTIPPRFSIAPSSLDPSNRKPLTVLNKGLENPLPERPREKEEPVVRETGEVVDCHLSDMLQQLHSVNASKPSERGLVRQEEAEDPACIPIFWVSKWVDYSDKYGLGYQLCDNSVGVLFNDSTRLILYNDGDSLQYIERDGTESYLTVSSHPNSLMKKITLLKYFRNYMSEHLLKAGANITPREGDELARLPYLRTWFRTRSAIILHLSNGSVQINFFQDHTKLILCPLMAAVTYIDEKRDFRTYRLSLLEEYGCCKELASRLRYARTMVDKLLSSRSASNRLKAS
Tb PFK inh: qHTS Assay to Find Inhibitors of T. brucei phosphofructokinase; 0.17% of 330,000 active; Potency, µM (series often up to 57.5 µM), actives largely listed as inhibitors; T. brucei PFK, ADP-Glo luminescence; ATP-dependent 6-phosphofructokinase (Trypanosoma brucei brucei), O15648; further: nearly all actives have a fitted effect of over 60% in size
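Luminescent ADP detection (ADP-Glo, two-step: ATP depletion then ADP-to-ATP conversion for luciferase) reported PFK activity after 45 min room-temperature reaction of 1.25 nM enzyme with 0.5 mM F6P and 0.1 mM ATP at pH 8.0.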
BRCA1 expr act: qHTS Assay to Identify Small Molecule Activators of BRCA1 Expression | 1.1% of 380,000 active | AID 624202, 2012 | MCF7-BRCA1-FFLuc reporter, luminescence, 48 h; response scale: scaled: vehicle 0%, 10 µM genistein 100% | Potency, µM (titrated, usually from 46.1 µM), most hits filed as activators; further: nearly all actives have a fitted effect of over 80% in size
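Activators of BRCA1 expression were detected as increased firefly luciferase luminescence in engineered MCF7 cells after 48 h compound incubation. Signals were scaled to genistein 10 microM as full activation.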
VDR inh confirm: qHTS for Inhibitors of the vitamin D receptor (VDR): Hit Validation in Primary Screen; shares compounds with VDR inhibitor; VDR-coactivator inhibition assay, qHTS confirmation; Potency, µM, hits mostly inhibitors; 89% of 840 active; AID 602199, 2012
VDR FP: qHTS for Inhibitors of the vitamin D receptor (VDR): Hit Validation using a Fluorescein Assay; shares compounds with VDR inhibitor; VDR-coactivator binding, fluorescein fluorescence polarization; Potency, µM (highest dose often 57.1 µM), actives largely listed as inhibitors; 48% of 840 active
VDR bla: qHTS for Inhibitors of the vitamin D receptor (VDR): Hit Validation using a Beta-Lactamase Assay | 23% of 840 active | VDR beta-lactamase reporter cells, FRET ratio; cells co-treated with VDR agonist LG190178 | shares compounds with VDR inhibitor | Potency, µM (series often up to 46.1 µM), hits mostly inhibitors
VDR cytotox: qHTS for Inhibitors of the vitamin D receptor (VDR): Hit Validation using a Cytotoxicity Assay; shares compounds with VDR inhibitor; cytotoxicity counter-screen, cell viability, qHTS; Potency, µM (titrated, usually from 48.3 µM), usual class: cytotoxic; 18% of 840 active; further: nearly all actives have a fitted effect of over 75% in size
Numbers stand for hits; i = inactive; ? = inconclusive; nt = no result shown. The call rests on the fitted dose curve; in most records, active means well fitted curve in the direction sought with a large enough effect; inconclusive means small, poorly fitted or top-dose-only effect, or another doubt; inactive means no such curve, though single readings can be large; an effect the other way counts as inactive or inconclusive.

SMILES	VDR inhibitor	PLK1 PBD inh	Tb PFK inh	BRCA1 expr act	VDR inh confirm	VDR FP	VDR bla	VDR cytotox
CCCn1nc(C(=O)Nc2ccc3nc(N4CCOCC4)sc3c2)ccc1=O	i	i	i	i	nt	nt	nt	nt
CC1CCCC(C)N1CCOc1cc(N)ccc1C#N (centres undefined)	i	i	nt	i	nt	nt	nt	nt
O=C(O)c1cccc(CN2C(=O)S/C(=C/c3cccc([N+](=O)[O-])c3)C2=O)c1	20µM	?	i	i	17.8	22.4µM	i	i
O/N=C/c1cc(Br)ccc1OCc1ccccc1F	i	i	nt	i	nt	nt	nt	nt
COC(CNC(=O)c1ccc2c3c(onc13)-c1ccccc1C2=O)OC	40µM	3.4µM	i	i	3.8	?	?	?
CCc1ccc2c(c1)/C(=C/C(=O)c1cccs1)C(=O)N2	25µM	?	i	i	15	8.9µM	?	?
O=C(NCc1ccccc1)c1cccn1-c1nnc(N2CCCC2)s1	i	nt	nt	nt	nt	nt	nt	nt
Cc1cccc(-c2cnc3cccnn23)c1	nt	i	nt	?	nt	nt	nt	nt
Cc1sc(NC(=O)COc2ccccc2)c(C#N)c1C	50µM	7.5µM	i	i	24	?	i	i
O=C(/C=C/c1c(F)cccc1Cl)c1ccc(F)cc1	44.7µM	?	i	i	10.6	8.91µM	i	i
O=[N+]([O-])c1ccc(Cl)c(S(=O)(=O)/N=C(/Sc2ccc(Br)cc2)c2ccccc2)c1	?	nt	nt	i	7.1	5µM	i	i
O=C(Nc1nc(-c2ccccn2)cs1)c1cc(Cl)ccc1[N+](=O)[O-]	79.4µM	9.47µM	i	i	23.8	i	i	i
CCN(CC)c1cc2c(cc1F)c(=O)c(S(=O)(=O)c1ccc(C)cc1)cn2Cc1ccc(F)cc1	i	nt	nt	nt	nt	nt	nt	nt
COc1ccc2[nH]c(-c3ccc(F)cc3F)cc(=O)c2c1	i	nt	nt	nt	nt	nt	nt	nt
CNc1ccc(Br)cc(C(=O)/C=C/c2ccc(Cl)cc2Cl)c1=O	?	?	i	i	3.5	?	?	i
CCOc1ccc(-c2nn(-c3ccccc3)cc2/C=C2\SC(=S)N(Cc3ccco3)C2=O)cc1	i	i	i	i	nt	nt	nt	nt
CSCCC(NC(=O)c1ccc(Cl)cc1)C(=O)OCC(=O)Nc1cc(Cl)ccc1C#N (centres undefined)	i	i	i	i	nt	nt	nt	nt
CCOc1cc(C2Nc3ccccc3C(=O)N2c2ccccc2)c(Br)cc1OCC(=O)O (centres undefined)	i	i	i	i	nt	nt	nt	nt
c1ccc(-c2ccc(C3=Nn4c(Cn5nnc6ccccc65)nnc4SC3)cc2)cc1	?	4.74µM	i	i	14.1	10µM	i	i
O=S(=O)(c1ccc(F)cc1)N1CCC(Oc2cccc(C(F)(F)F)c2)CC1	i	nt	nt	nt	nt	nt	nt	nt
CNc1ncnc2ccc(-c3ccccc3C#N)cc12	i	nt	nt	nt	nt	nt	nt	nt
COc1ccccc1CCN1COc2c(cc3c(C)c(C)c(=O)oc3c2C)C1	i	nt	nt	nt	nt	nt	nt	nt
CCOC(=O)/C(=C\c1cccc(O)c1)c1nc2sc(C)c(C)c2c(=O)[nH]1	45µM	4.7µM	i	i	3.4	?	21µM	?
Cc1cc(-c2ccc(C)c(S(=O)(=O)N3CCCC(C)C3)c2)on1 (centres undefined)	i	nt	nt	nt	nt	nt	nt	nt
Oc1cc2c(cc1C(c1ccc(Br)cc1)N1CCCC1)OCO2 (centres undefined)	40µM	1.5µM	i	i	13	10µM	i	?
SMILES	VDR inhibitor	PLK1 PBD inh	Tb PFK inh	BRCA1 expr act	VDR inh confirm	VDR FP	VDR bla	VDR cytotox
COc1ccc(-c2c(O)c3cc(O)cc(O)c3oc2=O)cc1	i	nt	nt	nt	nt	nt	nt	nt
Cc1ccc(C(=O)OCC(=O)NC(=O)c2cccn2C)cc1	i	i	i	i	nt	nt	nt	nt
O=C(/C=C/c1cccnc1)c1ccc(F)c(F)c1	44.7µM	i	i	i	?	8.91µM	?	?
COc1cccc(CNC(=O)CCCn2ncn3c(cc4occc43)c2=O)c1OC	i	nt	nt	i	nt	nt	nt	nt
Cc1ccc(S(=O)(=O)Nc2nsc(N)n2)cc1	7.1µM	i	i	i	5.3	?	i	i
O=C(/C=C/c1ccc([N+](=O)[O-])cc1)c1cccnc1	56.2µM	?	i	i	23.8	8.91µM	i	?
COc1ccc(/C=C2/SC(=S)N(CCCC(=O)Nc3ccccc3C(=O)O)C2=O)cc1	?	?	i	i	nt	nt	nt	nt
COC(=O)C1c2ccccc2-c2ccccc21	i	i	i	i	nt	nt	nt	nt
CCOC(=O)CS(=O)(=O)c1nc(-c2ccccc2)cc(C(F)(F)F)n1	20µM	10.6µM	i	i	7.52	?	?	?
CCCS(=O)(=O)c1ncc(Cl)c(C(=O)Nc2sc3c(c2C(=O)NCC)CCCC3)n1	nt	nt	nt	i	3.16	?	5.8µM	?
c1cncc(-c2noc(-c3ccco3)n2)c1	i	i	i	?	nt	nt	nt	nt
COc1ccccc1NC(=O)CN1CCN(CC(=O)Nc2ccc(F)cc2)CC1	i	i	i	i	nt	nt	nt	nt
C=CCN=C1S/C(=C/c2cccc([N+](=O)[O-])c2)C(=O)N1CC=C	i	i	i	i	nt	nt	nt	nt
O=C(NCC(=O)N1CCCCCCC1)c1ccc(Cl)cc1	i	i	i	i	nt	nt	nt	nt
COc1ccc(S(=O)(=O)CC(=O)c2cc3cc(Br)ccc3oc2=O)cc1	?	1.68µM	?	i	10	3.98µM	i	i
CC1=C(CO)C(=O)OC([C@@H](C)C2CC[C@H]3C4C[C@H]5O[C@]56[C@@H](O)C=CC(=O)[C@]6(C)C4CC[C@]23C)C1 (some centres undefined)	18µM	i	i	i	12	10µM	5.8µM	?
CC(=O)Nc1cccc(NC(=O)c2ccc([N+](=O)[O-])cc2Cl)c1	i	i	i	i	nt	nt	nt	nt
O=[N+]([O-])c1c(NCCCO)cc(Sc2ccc(Cl)cc2)c2nonc12	?	2.4µM	i	i	6.3	7.1µM	23µM	?
Cc1cc(C)c2c(c1)/C(=C/C(=O)c1ccc(Br)s1)C(=O)N2	?	i	i	i	nt	nt	nt	nt
O=C1C(Cl)=C(N2CCOCC2)C(=O)N1c1cccc(C(F)(F)F)c1	35µM	?	i	i	30	28µM	i	i
